Source: PubChem BioAssay
Shown are actives, neighbours in structure and some others; about 3.6% of the full set was active somewhere.
Autofluor counter: compound fluorescence in toxin protease inhibitor counterscreen; compound autofluorescence counterscreen, microsphere flow cytometry; hits give high values; fluorescence intensity (no concentration beside the values); hit rate 3.1% among 360,000; AID 624483; in the data active = fluorescence intensity above about 16000; inconclusive = no clear call, values can overlap the other calls
BoNT-F LC inh: inhibitors of Botulinum neurotoxin F light chain protease; Multiplex microsphere protease cleavage assay, flow cytometry; inhibition, % at 10 µM; hit rate 0.22% among 360,000; in the data active = inhibition above about 35%, passing the limit was not always enough; inconclusive = no clear call, values can overlap the other calls
SARS 3CLpro inh: SARS-CoV 3CLpro protease inhibition | recombinant SARS-CoV 3CLpro, quenched FRET peptide cleavage | inhibition, % at 6 µM | hit rate 0.14% among 290,000; in the data active = inhibition above about 12%
BoNT A protease: blocks Botulinum neurotoxin A light chain protease | multiplex microsphere protease substrate cleavage, flow cytometry | inhibition, % at 10 µM | hit rate 0.17% among 360,000
Anthrax LF prot: blocks Bacillus anthracis lethal factor protease. P15917. multiplex microsphere protease cleavage assay, LF. inhibition, % at 10 µM. hit rate 0.12% among 360,000
Target sequence (P15917 whole entry, looked up): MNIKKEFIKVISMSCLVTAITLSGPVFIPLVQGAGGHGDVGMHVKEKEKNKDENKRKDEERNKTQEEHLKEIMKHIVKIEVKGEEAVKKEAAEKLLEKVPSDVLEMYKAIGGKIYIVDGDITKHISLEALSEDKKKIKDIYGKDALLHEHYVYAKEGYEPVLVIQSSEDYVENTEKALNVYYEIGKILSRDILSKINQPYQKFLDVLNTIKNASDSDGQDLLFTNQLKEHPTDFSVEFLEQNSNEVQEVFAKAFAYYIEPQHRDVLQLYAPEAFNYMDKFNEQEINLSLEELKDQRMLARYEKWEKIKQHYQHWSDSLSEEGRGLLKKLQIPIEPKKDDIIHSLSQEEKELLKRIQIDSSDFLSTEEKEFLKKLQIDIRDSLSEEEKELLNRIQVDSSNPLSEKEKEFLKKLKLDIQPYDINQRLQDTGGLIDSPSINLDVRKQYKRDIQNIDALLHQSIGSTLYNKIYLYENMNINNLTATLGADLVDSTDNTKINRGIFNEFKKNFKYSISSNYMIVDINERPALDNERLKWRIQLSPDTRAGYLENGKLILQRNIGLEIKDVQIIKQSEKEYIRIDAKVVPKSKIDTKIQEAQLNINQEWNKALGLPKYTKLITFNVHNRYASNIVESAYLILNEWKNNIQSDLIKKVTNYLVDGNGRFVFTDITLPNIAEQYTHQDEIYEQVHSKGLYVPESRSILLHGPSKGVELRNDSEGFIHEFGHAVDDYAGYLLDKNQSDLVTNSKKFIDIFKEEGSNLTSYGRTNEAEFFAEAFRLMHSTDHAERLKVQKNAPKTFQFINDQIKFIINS
BJeLR viability: BJeLR cell viability loss | BJeLR (HRASV12) viability, CellTiter-Glo ATP luminescence, 48 h | inhibition, % (concentration not given with the values) | hit rate 0.17% among 300,000 | AID 1554; in the data active = inhibition above about 50%; inconclusive = no clear call, values can overlap the other calls
Of the large screens only hits and unclear results are named; the others gave an inactive call. Cut-off read from the data, not from the text of the source, unless noted: active = inhibition above about 30%; inconclusive = no clear call, values can overlap the other calls; inactive = below that.

COc1cc(C(=O)NCC(c2ccco2)N2CCCC2)ccc1OCc1c(C)noc1C (stereo not given)	Autofluor counter 23986
COc1ccccc1C(CNC(=O)c1ccc(OCc2c(C)noc2C)cc1)N1CCCC1 (stereo not given)	none (no result: SARS 3CLpro inh, BJeLR viability)
Cc1cc(C)n2nc(CCc3ccccc3)nc2n1	Autofluor counter 23082
COCCCNC(=O)c1ccc2c(c1)CCN2S(C)(=O)=O	Autofluor counter 22130
Cc1ccc(C(=O)Nn2c(O)c(C=C3N=c4ccccc4=N3)sc2=S)cc1	BoNT-F LC inh 64, BoNT A protease 78, Anthrax LF prot 69
O=C(CCS(=O)(=O)Cc1ccccc1)N1CCc2ccccc2C1	Autofluor counter 21963
Cc1cc(C(=O)NC2=NCCS2)cs1	Autofluor counter 22079, BoNT A protease inconclusive
Cc1cc(C)c2c(=O)[nH]c(SCC(=O)c3ccc(C)c(C)c3)nc2n1	none
CCOC(=O)c1cccc(NC(=O)c2ccc(-n3cnnn3)cc2)c1	none (no result: SARS 3CLpro inh, BJeLR viability)
COc1cc(/C=C/C(=O)O)ccc1O	none (no result: SARS 3CLpro inh)
CC[C@@]1(O)C(=O)OCc2c1cc1n(c2=O)Cc2cc3c(NC(=O)CN)cccc3nc2-1	BJeLR viability 93
Cc1ccc(C(=O)C2=C(O)C(=O)N(CCN3CCOCC3)C2c2ccccn2)o1 (stereo not given)	none (no result: Autofluor counter, BoNT-F LC inh, BoNT A protease, Anthrax LF prot)
O=c1oc(-c2cccs2)nc2c1cnn2-c1ccccc1	Autofluor counter 16820, BoNT A protease inconclusive
O=C(COC(=O)c1ccc(O)cc1O)Nc1cc(-c2ccccc2)nn1-c1ccccc1	Autofluor counter inconclusive, BoNT-F LC inh inconclusive (no result: SARS 3CLpro inh)
CC1=C(C)/C(=N\OS(=O)(=O)c2ccccc2)C=CC1=O	BJeLR viability 84
OCCSc1ncnc2c1oc1ccccc12	none
CCc1ccc(CN2CCN(S(=O)(=O)Cc3ccccc3)CC2)cc1	none
CCOC(=O)c1cnn(-c2cc(C)nc3c(-c4ccccc4)cnn23)c1N	none
O=C(NCCCn1ccnc1)c1ccc(N2CCCCCC2)c([N+](=O)[O-])c1	BJeLR viability 71
CN1C(=O)NC(=O)C2(Cc3ccccc3N3CCOCC32)C1=O (stereo not given)	Autofluor counter 17659, BoNT A protease inconclusive
O=CNCCc1nc2ccccc2n1CCc1ccccc1	BoNT-F LC inh inconclusive
CC(NC(=O)c1ccco1)C(=O)OCc1cccc(Cl)c1 (stereo not given)	Autofluor counter 25194
CCN(CC)S(=O)(=O)c1cccc(NC(=O)COC(=O)c2ccc(Br)o2)c1	none
CCc1noc(C)c1C(=O)Nc1ccccc1N1CCOCC1	none (no result: SARS 3CLpro inh)
Cc1ccccc1/C(N)=N/OC(=O)N1c2ccccc2Sc2ccccc21	Autofluor counter 23999
COc1cccc2sc3cc(NCc4ccc(C)o4)ccc3c(=O)c12	none (no result: SARS 3CLpro inh, BJeLR viability)
COc1ccc(Cl)cc1C(=O)NCCN1CCOCC1	none (no result: Autofluor counter, BoNT-F LC inh, BoNT A protease, Anthrax LF prot)
Nc1nc(N)c2cc(Sc3ccc(Cl)cc3)ccc2n1	none (no result: SARS 3CLpro inh, BJeLR viability)
N#C/C(=C\c1c(Cl)cccc1Cl)c1nc2ccccc2o1	BoNT-F LC inh 49.1
O=C(/C=C/c1ccccc1Cl)NCCc1ccccc1	Autofluor counter 21242, BoNT A protease inconclusive
CCC(C)N(CC(=O)NCc1ccc(OC)cc1)C(=O)c1csnn1 (stereo not given)	Autofluor counter 16830, BoNT A protease inconclusive
O=C(CNCCc1ccc(Cl)cc1)Nc1ccc(C(=O)N2CCCCC2)cc1	none
CCOc1ccc(C(=O)Nc2ccc(NC(=O)c3ccco3)c(Cl)c2)cc1Br	Autofluor counter 22914, BoNT A protease inconclusive
Cc1nc(-c2cccc(Br)c2)ccc1C(=O)O	none
COc1cc(OC)c(C2C(C(=O)N3CCOCC3)=C(C)NC3=C2C(=O)CC(C)(C)C3)cc1OC (stereo not given)	none
O=C(c1ccc(N2CCN(C(=O)c3ccc(F)cc3F)CC2)cc1)c1cccc(F)c1	none
Cc1onc(-c2ccccc2Cl)c1C(=O)NCCn1c(C)cc2ccccc21	BoNT A protease 59
CN(Cc1ccc(OC(F)F)cc1)C(=O)c1ccccc1Sc1ccccc1C#N	none
Cc1ccc(-n2c(-c3ccncc3)nnc2-c2ccco2)cc1	none
